Measurements reported in PubChem BioAssay AID624331 (National Center for Advancing Translational Sciences (NCATS), 2012).
Results filed as inconclusive are left out. Values without a mark were called inactive. Active and inactive are the calls of the source. The call rests on the fitted dose curve; in most records, active means well fitted activation curve with a large enough effect; inconclusive means small, poorly fitted or top-dose-only effect; inactive means no such curve, though single readings can be large or run the other way.

Test: qHTS assay for re-activators of p53 using a Luc reporter: Hit Validation with no p53 Expressed; on activity change, positive = activation: 0% is about no effect
Settings: p53-null cells, luciferase reporter counter-screen; series mostly up to 46.1 µM; activity change, positive = activation: at the top concentration
Procedure, shortened: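 Counter-screen of primary hits in a cell line not transfected with p53, in Opti-MEM with 10% FBS; compounds at several concentrations (10 mM stock, 1:5; top 46.1 µM in well), 24 h at 37 deg C, 5% CO2. Luminescence read after 10 min with Amplite reagent.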
Potency means the concentration at half of the fitted maximal effect.

Point of comparison: `COc1cccc(/C=N/NC(=O)c2nc(-c3ccccc3)cc(-c3ccccc3)n2)c1O`, “activity change, positive = activation” value 2.35%. Against it:
- CN1C(=O)C2(OCC(CO)([N+](=O)[O-])CO2)c2ccccc21 (centres undefined) — lower, -34.5%
- O=C(CSc1nnc(-c2ccc(O)cc2)o1)Nc1ccc2c(c1)OCCO2 — higher, 67.2%
- O=C(NNC(=S)NC1CCCCC1)c1cccs1 — higher, 2.52%
- O=[N+]([O-])c1ccc(/C=N/NC(=S)Nc2ccccc2F)o1 — lower, -5.46%
- CCN(CC)CCN1C(=O)C(=O)/C(=C(/O)c2cnn(-c3ccccc3)c2C)C1c1ccc(C)o1 (centres undefined) — higher, 24.6%
- Cc1cc(CC(C)C)n(-c2nc3ccccc3c(=O)n2OCC(N)=O)n1 — lower, -1.66%
- NNC(=O)c1cccc(O)c1 — higher, 8.43%
- COc1ccc(NC(=O)/C(Cl)=C(/Cl)S(=O)(=O)Cc2ccc(C)cc2)cn1 — lower, -66.8%
- Cc1cc(/C=C2/C(=O)NN(c3ccccc3)C2=O)c(C)n1-c1cccc(O)c1 — lower, -18.1%
- CCOCCCNc1nc2c([nH]1)c(=O)n(C)c(=O)n2C — higher, 46.1%
- COc1ccnc(CSC(N)=Nc2ccccc2OC)c1 — lower, -41.7%
- COc1cccc(/C=N/NC(=O)CCc2n[nH]c(=O)[nH]c2=O)c1O — lower, -13.8%
- Cc1cc(F)ccc1NC(=O)Nc1ccc2c(c1)OCO2 — lower, -27.5%
- O=C(N/N=C(\c1ccccc1)c1cccnc1)c1cccc(F)c1 — higher, 53.8%
- COCCn1c(C)cc(C(=O)CSc2nc3ccccc3s2)c1C — lower, -4.14%
- COc1ccc([N+](=O)[O-])cc1NC(=O)C1CCCCC1C(=O)O (centres undefined) — lower, -7.45%
- CCCC(=O)NC(c1cccs1)c1cc([N+](=O)[O-])c2cccnc2c1O (centres undefined) — lower, -22.1%

For `CC(/C=N/Nc1nc2ccccc2[nH]1)=C\c1ccccc1`, the Potency was 116 nM (active).
